Entries with a potency or affinity are not part of this list. Activity calls are given as the source filed them. The rule behind the calls is not given here.

This assay can be described thus: cell-based, strain KU V3526, counter-screen (AID 602242).

As for `O=c1c2cc([N+](=O)[O-])ccc2nc(CN2CCN(c3ccccc3)CC2)n1-c1ccccc1F`, the call was inactive.

`O=C(Oc1ccc2ccccc2c1Br)N1CCCCCC1`: the result was inactive.

The record behind these values is PubChem BioAssay AID602242 (Southern Research Specialized Biocontainment Screening …, 2012).
